In all, about 9,900 sequences were measured (“r (bound/input frequency ratio)”: median about 0.7, highest 2% from about 6.5 on). The entries come from a sample that favours the highest values as a whole.
B1: ENSMUSG00000043670.232|Diras1 (ssRNA)
RNA: GGGAGUUCUACAGUCCGACGAUCGCUUCGAUAUCCGCAUGCUAGUGGUGUGUCUGUAUGGCUCUGUGUUUUCAGGGGUGGGUGACACAGGCCUGUCUGAUGAGCACCAGGUCUGUUCCAGGCUGUGGCAAGCUGGCUCCUGGCUCAGAAGUGACAAAGCUGCAGUACAGAGGCCUCAGUGUGAGGUCAUCACCUCACAGUGGCUACAGACCAGGCUGUGGCCUGAGUGAGCUGGAACCUCUGGGGUGGGGACGAGAAAGAGAGAGGGAGAGAGAGGGGGGAGAGUGAGUGUGUGUGUGUGAAGCUCUUGCGGUCGCACUAGUGUGGAAUUCUCGGGUGUCAAGG
B2: ENSMUSG00000043670.242|Diras1|75:79;185:197;208:214;239:247 (ssRNA)
RNA: GGGAGUUCUACAGUCCGACGAUCGCUUCGAUAUCCGCAUGCUACACCAGGUCUGUUCCAGGCUGUGGCAAGCUGGCUCCUGGCUCAGAAGUGACAAAGCUGCAGUACAGAGGCCUCACACACAGGUCAUCACCUCACAGUGGCUACAGACCAGGCUGUGGCCUGAGUGAGCUGGAACCUCUGGGGUGGGGACGAGAAAGAGAGAGGGAGAGAGAGGGGGGAGAGUGACACACACACACACAAGGGGGAGACACACACGGGGAAGAGUGAGAGAGAUAGAGUCAUACACACAGAGGGAGGGAGACUCUUGCGGUCGCACUAGUGUGGAAUUCUCGGGUGUCAAGG
B3: ENSMUSG00000043670.234|Diras1 (ssRNA)
RNA: GGGAGUUCUACAGUCCGACGAUCGCUUCGAUAUCCGCAUGCUAUAUGGCUCUGUGUUUUCAGGGGUGGGUGACACAGGCCUGUCUGAUGAGCACCAGGUCUGUUCCAGGCUGUGGCAAGCUGGCUCCUGGCUCAGAAGUGACAAAGCUGCAGUACAGAGGCCUCAGUGUGAGGUCAUCACCUCACAGUGGCUACAGACCAGGCUGUGGCCUGAGUGAGCUGGAACCUCUGGGGUGGGGACGAGAAAGAGAGAGGGAGAGAGAGGGGGGAGAGUGAGUGUGUGUGUGUGAAGGGGGAGAGUGUGCUCUUGCGGUCGCACUAGUGUGGAAUUCUCGGGUGUCAAGG
B4: ENSMUSG00000043670.240|Diras1|87:91;197:209;220:226;251:259 (ssRNA)
RNA: GGGAGUUCUACAGUCCGACGAUCGCUUCGAUAUCCGCAUGCUACUGUCUGAUGAGCACCAGGUCUGUUCCAGGCUGUGGCAAGCUGGCUCCUGGCUCAGAAGUGACAAAGCUGCAGUACAGAGGCCUCACACACAGGUCAUCACCUCACAGUGGCUACAGACCAGGCUGUGGCCUGAGUGAGCUGGAACCUCUGGGGUGGGGACGAGAAAGAGAGAGGGAGAGAGAGGGGGGAGAGUGACACACACACACACAAGGGGGAGACACACACGGGGAAGAGUGAGAGAGAUAGAGUCAUACACACACUCUUGCGGUCGCACUAGUGUGGAAUUCUCGGGUGUCAAGG
B5: ENSMUSG00000043670.241|Diras1|81:85;191:203;214:220;245:253 (ssRNA)
RNA: GGGAGUUCUACAGUCCGACGAUCGCUUCGAUAUCCGCAUGCUAGAUGAGCACCAGGUCUGUUCCAGGCUGUGGCAAGCUGGCUCCUGGCUCAGAAGUGACAAAGCUGCAGUACAGAGGCCUCACACACAGGUCAUCACCUCACAGUGGCUACAGACCAGGCUGUGGCCUGAGUGAGCUGGAACCUCUGGGGUGGGGACGAGAAAGAGAGAGGGAGAGAGAGGGGGGAGAGUGACACACACACACACAAGGGGGAGACACACACGGGGAAGAGUGAGAGAGAUAGAGUCAUACACACAGAGGGACUCUUGCGGUCGCACUAGUGUGGAAUUCUCGGGUGUCAAGG
B6: ENSMUSG00000043670.238|Diras1|99:103;209:221;232:238 (ssRNA)
RNA: GGGAGUUCUACAGUCCGACGAUCGCUUCGAUAUCCGCAUGCUAGGUGACACAGGCCUGUCUGAUGAGCACCAGGUCUGUUCCAGGCUGUGGCAAGCUGGCUCCUGGCUCAGAAGUGACAAAGCUGCAGUACAGAGGCCUCACACACAGGUCAUCACCUCACAGUGGCUACAGACCAGGCUGUGGCCUGAGUGAGCUGGAACCUCUGGGGUGGGGACGAGAAAGAGAGAGGGAGAGAGAGGGGGGAGAGUGACACACACACACACAAGGGGGAGACACACACGGGGAAGAGUGAGAGAGAUAGACUCUUGCGGUCGCACUAGUGUGGAAUUCUCGGGUGUCAAGG
B7: ENSMUSG00000043670.237|Diras1|105:109;215:227;238:244 (ssRNA)
RNA: GGGAGUUCUACAGUCCGACGAUCGCUUCGAUAUCCGCAUGCUAGGGGUGGGUGACACAGGCCUGUCUGAUGAGCACCAGGUCUGUUCCAGGCUGUGGCAAGCUGGCUCCUGGCUCAGAAGUGACAAAGCUGCAGUACAGAGGCCUCACACACAGGUCAUCACCUCACAGUGGCUACAGACCAGGCUGUGGCCUGAGUGAGCUGGAACCUCUGGGGUGGGGACGAGAAAGAGAGAGGGAGAGAGAGGGGGGAGAGUGACACACACACACACAAGGGGGAGACACACACGGGGAAGAGUGAGAGACUCUUGCGGUCGCACUAGUGUGGAAUUCUCGGGUGUCAAGG
B8: ENSMUSG00000043670.233|Diras1 (ssRNA)
RNA: GGGAGUUCUACAGUCCGACGAUCGCUUCGAUAUCCGCAUGCUAUGUCUGUAUGGCUCUGUGUUUUCAGGGGUGGGUGACACAGGCCUGUCUGAUGAGCACCAGGUCUGUUCCAGGCUGUGGCAAGCUGGCUCCUGGCUCAGAAGUGACAAAGCUGCAGUACAGAGGCCUCAGUGUGAGGUCAUCACCUCACAGUGGCUACAGACCAGGCUGUGGCCUGAGUGAGCUGGAACCUCUGGGGUGGGGACGAGAAAGAGAGAGGGAGAGAGAGGGGGGAGAGUGAGUGUGUGUGUGUGAAGGGGGAGCUCUUGCGGUCGCACUAGUGUGGAAUUCUCGGGUGUCAAGG

molecular target: TDP-43 (Homo sapiens, UniProt Q13148 1-414); test: RNA Bind-n-Seq with designed 260-mer pool; 25 mM Tris-HCl, 150 mM KCl, 3 mM MgCl2, BSA (printed 500 mg/mL), 20 units/mL SUPERase IN; pH not stated; 500 nM RNA pool, 1 h, 4 C; TDP-43 5, 50, 500 nM; high values mean tight binding; details: protein: recombinant; tags: SBP (GST cleaved off with PreScission; pGEX-GST-SBP)
Procedure, shortened: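 An in vitro-transcribed pool of 260-nt 3′ UTR oligos (500 nM) was incubated for 1 h at 4 °C with recombinant SBP-tagged TDP-43 at 5, 50 or 500 nM held on streptavidin beads. The buffer contained 25 mM Tris-HCl, 150 mM KCl, 3 mM MgCl2, BSA and SUPERase IN. Biotin-eluted bound RNA was sequenced, and binding, R, is each oligo's normalized read abundance in the bound sample over that in input.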

TDP-43, sequence (Q13148 whole entry): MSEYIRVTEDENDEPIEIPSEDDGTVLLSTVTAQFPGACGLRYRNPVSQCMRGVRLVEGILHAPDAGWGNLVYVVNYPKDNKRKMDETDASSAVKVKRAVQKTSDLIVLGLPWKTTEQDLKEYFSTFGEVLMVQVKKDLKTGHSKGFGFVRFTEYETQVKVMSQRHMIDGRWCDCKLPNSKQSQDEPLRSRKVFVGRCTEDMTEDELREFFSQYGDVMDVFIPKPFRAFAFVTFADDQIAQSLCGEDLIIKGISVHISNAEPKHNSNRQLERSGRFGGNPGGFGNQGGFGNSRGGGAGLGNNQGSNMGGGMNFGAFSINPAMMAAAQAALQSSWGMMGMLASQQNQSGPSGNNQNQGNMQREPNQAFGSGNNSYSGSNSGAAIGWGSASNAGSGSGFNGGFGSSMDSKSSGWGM

B1 was tested. Which binding signal did it give?
The binding signal was 6.45 R (bound/input frequency ratio).

With B2 as the binder, how does the binding signal read?
Its binding signal is 12.1 R (bound/input frequency ratio).

For B3, which binding signal is on record?
Its binding signal is 6.5 R (bound/input frequency ratio).

Which binding signal does the source give for B4 here?
Its binding signal is 3.45 R (bound/input frequency ratio).

How did the binding signal turn out when B5 was run?
The binding signal was 4.89 R (bound/input frequency ratio).

For B6, which binding signal is on record?
Its binding signal is 4.05 R (bound/input frequency ratio).

With B7 as the binder, how does the binding signal read?
The binding signal was 9.04 R (bound/input frequency ratio).

Which binding signal does the source give for B8 here?
Its binding signal is 7.61 R (bound/input frequency ratio).

Source: publication PMC12864922, “TDP-43 directly inhibits mRNA accumulation in neurites through modulation of mRNA stability”
